From PubChem
The list is not random: actives were taken first. Their share in the collection is about 1.2%.
ERK AVP block = vasopressin-driven ERK pathway inhibition. HEK293-V1b, vasopressin-stimulated pERK AlphaScreen. Potency, µM (doses to about 57.5 µM), for the others: top-dose activity, negative = inhibition, actives largely listed as inhibitors. 72,000 tested, 0.99% active. AID 995; further: potency means the concentration at half of the fitted maximal effect; on the % scale 0 is the no-effect control and ±100 the full control effect; nearly all actives have a fitted effect of over 55% in size
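qHTS, compounds titrated on V1b-expressing HEK293 cells. Preincubation 30 min at 37C, vasopressin 25 nM for 5 min, lysis 10 min, bead incubation 5 hr at room temperature.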
DNA Pol III inh = inhibitors of bacterial DNA polymerase III holoenzyme; reconstituted DNA polymerase III holoenzyme replication, biochemical; 71,000 tested, 0.25% active; Potency, µM (doses to about 57.1 µM), for inactives: at the top dose activity change, negative = inhibition; further: potency means the concentration at half of the fitted maximal effect; on the % scale 0 is the no-effect control and ±100 the full control effect
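Reconstituted *E. coli* holoenzyme (0.35 nM Pol III, 1 nM beta, 154 nM SSB, 2 nM primase) was preincubated with compound for 15 min at RT. Synthesis on 1.4 nM ssM13Gori ran 35 min, then was stopped with PicoGreen/EDTA and read as dsDNA fluorescence.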
BRCT inh green = BRCA1 BRCT-phosphoprotein interaction inhibition | P38398 | BRCA1 BRCT-phosphopeptide binding, green fluorescence polarization | Potency, µM (top dose mostly 76.9 µM), for inactives: at the highest dose activity change, negative = inhibition, most hits filed as inhibitors | 75,000 tested, 0.05% active | AID 875;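 further: potency means the concentration at half of the fitted maximal effect; plate controls were peptide without protein for full effect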
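Fluorescence polarization: His-tagged BRCT (~35 kDa BRCA1 C-terminus, 250 nM) bound to 100 nM fluorescein-labeled phosphorylated 10-aa BACH1 peptide, pH 7.3 phosphate buffer with DTT and Tween 20. Compounds incubated 12 min at room temperature; inhibition read as lowered polarization.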
BRCT PPI red = disrupts BRCA1 BRCT binding to phosphoprotein, red fluorophore readout; Potency, µM (series often up to 76.9 µM), inactives show top-dose activity change, negative = inhibition, actives largely listed as inhibitors; BRCT-phosphopeptide binding, red fluorescence polarization; P38398; 75,000 tested, 0.03% active; further: on the % scale 0 is the no-effect control and ±100 the full control effect
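Fluorescence polarization: 100 nM His-tagged BRCA1 BRCT with 100 nM TAMRA-labelled phospho-BACH1 decapeptide, phosphate buffer pH 7.3 with 150 mM NaCl, DTT, 0.01% Tween 20; 12 min RT. Binding inhibition seen as FP decrease.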
YjeE inh = YjeE (TsaE) inhibition, E. coli | P0AF67 | purified YjeE enzyme, qHTS inhibition assay | AID 605 | Potency, µM | 71,000 tested, 0.05% active
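Fluorescence polarization of a BODIPY Texas Red–ADP probe (2 uM) bound to purified YjeE (10 uM) was read after 15 min room-temperature incubation with compounds. Loss of polarization marks inhibitors; ADP serves as titrated control.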
* hit, by the source's call; ! = a repeat was not active; [ ] = another dose, or the depositor's remark. The call rests on the fitted dose curve; in most records, active means well fitted curve in the direction sought with a large enough effect; inconclusive means small, poorly fitted or top-dose-only effect, or another doubt; inactive means no such curve, though single readings can be large; an effect the other way counts as inactive or inconclusive.

What do the screens show for `NCCC[C@@H](CC(=O)N[C@@H]1CCCC[C@H]1C(=O)N[C@H](CC(=O)N[C@@H](CCC(=O)O)CC(=O)O)Cc1ccccc1)NC(=O)C[C@H](Cc1ccccc1)NC(=O)[C@@H]1CCCC[C@H]1N`?
DNA Pol III inh: -4%; YjeE inh: inactive

How did CC(C)C1C(C#N)=C(N)Oc2n[nH]c(-c3cccs3)c21 (configuration not stated) do in these assays?
ERK AVP block: 16µM*; DNA Pol III inh: -8%; BRCT inh green: -5%; BRCT PPI red: 0%; YjeE inh: inactive

Results for O=C(Nc1cccnc1)c1cccc(S(=O)(=O)N2CCOCC2)c1 ?
ERK AVP block: -29%; DNA Pol III inh: 4%; BRCT inh green: -2%; BRCT PPI red: 0%; YjeE inh: inactive

What do the screens show for `CC(C)c1ccccc1S(=O)c1ccccc1C(C)(C)O` (configuration not stated)?
ERK AVP block: -8%[11.5 µM]; DNA Pol III inh: 2%[11.4 µM]; BRCT inh green: 0%[15.4 µM]; BRCT PPI red: -2%[15.4 µM]; YjeE inh: inactive

Results for O=C(Nc1ccc2oc(-c3ccccc3F)nc2c1)c1ccc2c(c1)OCCO2 ?
ERK AVP block: 10µM*; DNA Pol III inh: 0%; BRCT inh green: 1%; BRCT PPI red: 0%; YjeE inh: inactive

What do the screens show for `Cc1cccc(CNc2ncnc3ccc(-c4ccoc4)cc23)c1`?
ERK AVP block: -17%; DNA Pol III inh: -1%; BRCT inh green: 7%; BRCT PPI red: 2%; YjeE inh: inactive

What do the screens show for `COc1ccccc1CNc1cc(-c2ccccc2C)ncn1`?
ERK AVP block: -28%; DNA Pol III inh: -1%; BRCT inh green: 0%; BRCT PPI red: 0%; YjeE inh: inactive

How did CN(C)CC[C@@H](C(=O)C(C)(C)C)c1ccccn1 do in these assays?
ERK AVP block: 17%[11.5 µM]; DNA Pol III inh: -3%[11.4 µM]; BRCT inh green: 0%[15.4 µM]; BRCT PPI red: 1%[15.4 µM]; YjeE inh: inactive

Results for O=C(Nc1ccc2c(c1)OCO2)c1cccc(S(=O)(=O)N2CCCC2)c1 ?
ERK AVP block: 16µM*; DNA Pol III inh: 0%; BRCT inh green: -1%; BRCT PPI red: 1%; YjeE inh: inactive

What do the screens show for `O=C(Nc1cccc(F)c1)c1cccc(S(=O)(=O)N2CCOCC2)c1`?
ERK AVP block: -14%; DNA Pol III inh: -2%; BRCT inh green: 0%; BRCT PPI red: 0%; YjeE inh: inactive

Results for O=C(Nc1ccc2nn(-c3ccccc3)nc2c1)c1ccc2c(c1)OCCO2 ?
ERK AVP block: 16µM*; DNA Pol III inh: -2%; BRCT inh green: 0%; BRCT PPI red: 1%; YjeE inh: inactive

Results for O=C(NCc1cc(F)cc2c1OCCO2)[C@H]1C[C@@H]1[C@H](NP(=O)(c1ccccc1)c1ccccc1)c1ccccc1 ?
ERK AVP block: inconclusive; DNA Pol III inh: -5%; BRCT inh green: -1%; BRCT PPI red: -1%; YjeE inh: inactive

Results for COc1cccc(OC)c1-c1nn2c(-c3cc(-c4ccccc4)n[nH]3)nnc2s1 ?
ERK AVP block: -14%; DNA Pol III inh: 13µM*; BRCT inh green: 32%; BRCT PPI red: -13%; YjeE inh: inconclusive

What do the screens show for `Fc1ccc(Nc2ccnc(-c3ccoc3)n2)cc1`?
ERK AVP block: 32µM*; DNA Pol III inh: -17%; BRCT inh green: 1%; BRCT PPI red: 0%; YjeE inh: inactive

What do the screens show for `O=C(NCc1cccnc1)c1ccc(COc2ccc3c(c2)CCC3)o1`?
ERK AVP block: 25µM*; DNA Pol III inh: 6%; BRCT inh green: 1%; BRCT PPI red: -5%; YjeE inh: inactive

Results for CCCCCCCCCCCC1=C(O)C(=O)C=C(O)C1=O ?
ERK AVP block: 46%; DNA Pol III inh: 6.3µM*!; BRCT inh green: -6%; BRCT PPI red: -17%; YjeE inh: inactive

How did O=C(O)C1=CC(=C(c2ccc(O)c(C(=O)O)c2)c2ccc(O)c(C(=O)O)c2)C=CC1=O do in these assays?
ERK AVP block: 5%; DNA Pol III inh: 0.079µM*; BRCT inh green: 16µM*; BRCT PPI red: 6%; YjeE inh: inactive

Results for O=C(c1cnccn1)N1CCC2(CC1)CN(C(c1ccccc1)c1ccccc1)C2 ?
ERK AVP block: -18%; DNA Pol III inh: -7%; BRCT inh green: -4%; BRCT PPI red: 1%; YjeE inh: inactive
